Screening results as filed in PubChem.
Sampled rows, rich in hits. Any-hit rate of the full collection: about 2.4%.
CHT inh – inhibits the human high affinity choline transporter; CHT-expressing cells, membrane potential dye, choline response; hits give low values; 310,000 tested, 0.86% active; Q9GZV3; B-score at 10 µM;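 active means B-score over 3 SD under the library average, and starting fluorescence ratio not unusually high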;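 further: choline stimulus applied at its EC90 after an EC20 pre-addition; B-score computed on integrated fluorescence ratio after choline addition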
ANO1 block – mouse TMEM16A channel inhibition, primary screen; Q8BHY3; HEK293 TMEM16A/YFP iodide influx fluorescence, ionomycin; normalized B-score (activity score, 25-100; higher = stronger inhibition) at 10 µM; 310,000 tested, 1.2% active; AID 588511;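 active means ratio plate-corrected score three or more library SD toward inhibition, starting fluorescence score within five deviations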;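 further: score derived from kinetic fluorescence span divided by baseline fluorescence per well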
ANO1 activ – activators or potentiators of mouse TMEM16A chloride channel | Q8BHY3 | HEK293 TMEM16A/YFP-H148Q/I152L, iodide quench fluorescence; hits give low values | B-score at 10 µM | 340,000 tested, 0.3% active;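 active means fluorescence-ratio B-score plate-corrected deviation score at least 3 library SD below zero, with starting fluorescence score within 5 deviations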;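 further: channel opened by trigger with iodide after compound preincubation; score built on the fluorescence ratio of max minus min over baseline; more negative score means more quench and so TMEM16A activation or potentiation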
CHT PAM – allosteric activators of human choline transporter CHT; B-score at 10 µM; Q9GZV3; CHT-expressing cells, membrane potential dye, choline EC20; hits give high values; LV-AA mutant CHT in HEK293 cells; 310,000 tested, 0.49% active;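 active means initial fluorescence not abnormally high and integrated response B-score, plate-corrected, over 3 SD above library mean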
CHT block conf – confirmation of human choline transporter CHT inhibitors | shares compounds with CHT inh | CHT-expressing cells, choline membrane potential dye; LV-to-AA substituted CHT, HEK293 cells | CHT activity remaining % of control (hits give low values), % at 10 µM | 2,400 tested, 70% active;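 active means choline transporter activity left, mean of duplicates at 10 µM, below buffer-only control mean minus 3 SD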;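 further: depolarization triggered by choline at its EC90 following an EC20 pre-addition; 0% = hemicholinium-3 full block and 100% = buffer-only control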
HEK293 CHT ctr – counter-screen for CHT inhibitors: effect in parental HEK293 cells; shares compounds with CHT inh; membrane potential dye, choline response; active = decrease or increase beyond buffer ±3SD; membrane potential ratio readout (active if shifted either direction beyond buffer ±3SD; no single direction) at 10 µM; 2,400 tested, 4% active;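 further: parental cells lack the transporter so any hit is non-specific; ratio is peak minus trough fluorescence over baseline after EC90 choline challenge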
* = called active by the depositor; i = inactive; . = no result shown.

SMILES | CHT inh | ANO1 block | ANO1 activ | CHT PAM | CHT block conf | HEK293 CHT ctr
O=C(CCCc1nc2ccccc2s1)Nc1ccc(N2CCOCC2)cc1 | -6.7* | i | i | i | i | i
C=CCOC(=O)C1=C(C)NC(SCC(N)=O)=C(C#N)C1c1ccc(C)cc1 (stereo not given) | i | i | i | i | . | .
Cc1ccccc1CC1(CO)CCCN(Cc2nc(-c3cccs3)oc2C)C1 (stereo not given) | -6.7* | i | i | i | i | i
Cc1cc(Nc2ccc(Cl)cc2)nc(NCc2ccccc2)n1 | i | i | i | i | . | .
Cc1ccc(C(=O)NCC(=O)N2CCC(Cc3ccccc3)CC2)cc1 | -5.2* | i | i | i | 59%* | i
COC(=O)CSc1nnc(-c2ccc(NS(=O)(=O)c3ccccc3)cc2)o1 | -5.9* | 25* | i | i | 39%* | i
COc1ccc(N=Cc2cc(Cc3ccccc3Cl)cc([N+](=O)[O-])c2O)cc1OC | -6* | i | i | i | i | i
CCN(CC)C(=O)CSc1nc2ccc(NC(=O)CSc3nccn3C)cc2s1 | -9.6* | i | i | i | 25%* | i
CC(=O)N1c2ccc(S(=O)(=O)NCCC(=O)NC3CCCC(C)C3C)cc2CC1C (stereo not given) | -6.8* | i | i | i | 38%* | i
Cc1ccc2cc(C#N)c(N3CCCN(C(=O)C4CCCO4)CC3)nc2c1 (stereo not given) | i | i | i | i | . | .
Cc1c(/C=C(\CC(=O)O)c2nc3ccccc3s2)cc(C#N)n1C | i | i | i | i | . | .
CC(C)n1nnnc1SCC(=O)c1ccc2c(c1)OCCO2 | i | i | i | i | . | .
CCNC(=O)Nc1ccc(OC)cc1OC | i | i | i | i | . | .
